This is an account of results in PubChem BioAssay (EPA / NIEHS).

Records with an inconclusive call do not appear. Some compounds were tested as several samples or in several runs, with calls that do not always agree. Active and inactive are the calls of the source. Rule for the calls, unless noted: active = hit-call score of the fitted dose curve at least 0.9, where 1 is the maximum; inconclusive = response in the unintended direction; inactive = score below 0.9.

Read-out in experiment [1]: UDP glucuronosyltransferase (UGT1A1), UGT1A1 (gene 54658)
Kind of experiment: LTEA_HepaRG_UGT1A1: Life Technologies and Expression Analysis (LTEA) Assay for UDP glucuronosyltransferase (UGT1A1) using HepaRG (AID 2283538; active = hit-call score of the fitted dose curve at least 0.9, where 1 is the maximum; inactive = score below 0.9). Conditions: mRNA level, 48 h; actives raise or lower the signal. In short, it runs like this:
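Differentiated human HepaRG cells in serum-free induction medium were exposed in duplicate for 48 h to eight half-log concentrations up to 100 uM in 0.5% DMSO. UGT1A1 mRNA was quantified by TaqMan qRT-PCR, normalized to ACTB, GAPDH and POLR2A, and fitted bidirectionally against DMSO.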

Read-out in experiment [2]: UDP glucuronosyltransferase (UGT1A6), UGT1A6 (gene 54578)
Kind of experiment: LTEA_HepaRG_UGT1A6: Life Technologies and Expression Analysis (LTEA) Assay for UDP glucuronosyltransferase (UGT1A6) using HepaRG (AID 2283539; active = hit-call score of the fitted dose curve at least 0.9, where 1 is the maximum; inactive = score below 0.9). Conditions: mRNA level, 48 h; actives raise or lower the signal. The method in brief: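 HepaRG, 48 h post-plating switch to serum-free induction medium; chemical 48 h, 100 uM top, half-log x8, duplicate, 0.5% DMSO. Phenobarbital 1mM induction control. UGT1A6 mRNA by TaqMan qRT-PCR; gain/loss fit vs DMSO.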

A short description of experiment [3]: LTEA_HepaRG_LDH_cytotoxicity: Cytotoxicity Assessment in the Life Technologies and Expression Analysis (LTEA) Assay (AID 2283563).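 For AC50: LDH activity released into spent culture medium as a marker of cell death.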 In short, it runs like this: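 Cells were thawed and plated for 48 h. Medium was then replaced with serum-free induction medium. Chemicals (8 half-log points, maximum 100 uM, 0.5% DMSO) were added in duplicate for 48 h, after which spent medium was assayed for LDH.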

A short description of experiment [4]: TOX21_p53_BLA_p2_viability: Viability Assessment in the Tox21 HCT-116 p53 Agonism Beta-lactamase Assay, Phase 2 (AID 2283591).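 Note: compound exposure lasted 16 h at 37 °C; actives lower the ATP signal meaning cytotoxicity.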 In short, it runs like this: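 HCT-116 p53-bla cells (4000/well) rested 5 h at 37C, then received compounds in DMSO (217-fold dilution) for 16 h at 37C, 5% CO2. After the CCF4 read, CellTiter-Glo was added; ATP luminescence was read after 30 min at room temperature.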

For experiment [5], the target named is Cellular tumor antigen p53 (Homo sapiens) (UniProt P04637). The experiment is described as follows: TOX21_p53_BLA_p2_ratio: Tox21 HCT-116 p53 Agonism Beta-lactamase Assay, Ratio, Phase 2 (AID 2283592). In short, it runs like this:
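HCT116 p53-bla; 4000 cells/well; 5 h pre-incubation; cpd in DMSO, 217-fold dilution; 16 h 37C/5% CO2; CCF4-AM 2 h RT; Ex 405, Em 460/530 ratio; DMSO = baseline; positive fitting direction.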

Experiment [6] is described as follows: TOX21_p53_BLA_p3_viability: Viability Assessment in the Tox21 HCT-116 p53 Agonism Beta-lactamase Assay, Phase 3 (AID 2283593).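 Note: cells exposed to compound for 16 h before reading.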 In short, it runs like this: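 HCT-116 cells (4000/well) rested 5 h at 37C, then got DMSO compounds by pin tool (217-fold dilution) for 16 h at 37C, 5% CO2. After the bla read, CellTiter-Glo was added and luminescence read at 30 min, room temperature.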

In experiment [7] the target is Cellular tumor antigen p53 (Homo sapiens) (UniProt P04637). Kind of experiment: TOX21_p53_BLA_p3_ratio: Tox21 HCT-116 p53 Agonism Beta-lactamase Assay, Ratio, Phase 3 (AID 2283596). In short, it runs like this:
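HCT116 p53-bla cells (4000/well) given compound in DMSO (217-fold dilution) after 5 h, incubated 16 h at 37C. CCF4-AM substrate 2 h at room temperature; 460/530 nm emission ratio, gain fitted against DMSO.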

Experiment [8] in a line: TOX21_p53_BLA_p4_viability: Viability Assessment in the Tox21 HCT-116 p53 Agonism Beta-lactamase Assay, Phase 4 (AID 2283597).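 Note: hits lower the luminescence signal meaning cytotoxicity.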 The method in brief:
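Cells plated, 5 h pre-incubation; DMSO compounds pinned (217-fold dilution); 16 h, 37C/5% CO2; CCF4-AM 2 h RT; CellTiter-Glo 30 min RT; luminescence read.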

Experiment [9] deals with Cellular tumor antigen p53 (Homo sapiens) (UniProt P04637). Kind of experiment: TOX21_p53_BLA_p5_ratio: Tox21 HCT-116 p53 Agonism Beta-lactamase Assay, Ratio, Phase 5 (AID 2283599). In short, it runs like this: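 HCT-116 cells carrying a p53-inducible beta-lactamase reporter were seeded at 4000 cells/well and dosed after 5 h with compound in DMSO (217-fold dilution). After 16 h at 37C, CCF4-AM substrate was added for 2 h, and the 460/530 nm emission ratio was scored as gain-of-signal versus DMSO.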

A short description of experiment [10]: TOX21_p53_BLA_p5_viability: Viability Assessment in the Tox21 HCT-116 p53 Agonism Beta-lactamase Assay, Phase 5 (AID 2283600). The method in brief:
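4000 cells/well; 5 h pre-incubation; DMSO compounds pin-transferred, 217-fold dilution; 16 h, 37C/5% CO2; CCF4-AM 2 h RT; CellTiter-Glo 30 min RT; luminescence.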

Experiment [11] can be described thus: Tanguay_ZF_120hpf_MORT_legacy: (Legacy) Oregon State University Tanguay Lab 120 Hour Post-fertilization zebrafish Assay for Mortality (AID 2283633). The method in brief:
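5D WT zebrafish, chorion removed 4 hpf; 1 embryo/well from 6 hpf; static exposure to 120 hpf, 28C, dark, sealed. Final DMSO 0.64%. Readout: binary mortality, brightfield, 24 + 120 hpf; DMSO as negative control.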

The nature of experiment [12]: Tanguay_ZF_120hpf_YSE_legacy: (Legacy) Oregon State University Tanguay Lab 120 Hour Post-fertilization zebrafish Assay for Yolk Sac Edema (AID 2283634).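 For AC50: actives raise the incidence of yolk sac edema above the DMSO baseline.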 The method in brief: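 Dechorionate (pronase, 4 hpf) → place one 6 hpf embryo per well → static compound exposure, sealed and foil-covered, 28C, to 120 hpf → record yolk sac edema as present or absent. Final DMSO 0.64%.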

Experiment [13] in a line: Tanguay_ZF_120hpf_AXIS_legacy: (Legacy) Oregon State University Tanguay Lab 120 Hour Post-fertilization zebrafish Assay for Body Axis Malformation (AID 2283635). In short, it runs like this:
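Chorion is removed with pronase at 4 hpf, then single 6 hpf embryos are dosed (final DMSO 0.64%) and held statically at 28C in sealed, foil-covered plates. At 120 hpf body axis malformation is recorded as present or absent.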

Experiment [14] in a line: Tanguay_ZF_120hpf_EYE_legacy: (Legacy) Oregon State University Tanguay Lab 120 Hour Post-fertilization zebrafish Assay for Eye Malformation (AID 2283636).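 Note: binary presence or absence of eye malformation scored by brightfield in 120 hpf larvae.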 In short, it runs like this: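 Dechorionated wild-type Tropical 5D zebrafish embryos were exposed statically from 6 hpf, one per well, to 120 hpf at 28C in sealed, foil-covered plates with 0.64% DMSO. Eye malformation was scored present/absent by brightfield microscopy against DMSO controls.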

The nature of experiment [15]: Tanguay_ZF_120hpf_SNOU_legacy: (Legacy) Oregon State University Tanguay Lab 120 Hour Post-fertilization zebrafish Assay for Snout Malformation (AID 2283637). In short, it runs like this: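 Tropical 5D wild-type zebrafish embryos, dechorionated with pronase at 4 hpf, were exposed singly from 6 hpf to 120 hpf statically at 28C in 0.64% DMSO. Snout malformation was scored present/absent by brightfield microscopy, fitted against DMSO.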

The nature of experiment [16]: Tanguay_ZF_120hpf_JAW_legacy: (Legacy) Oregon State University Tanguay Lab 120 Hour Post-fertilization zebrafish Assay for Jaw Malformation (AID 2283638). In short, it runs like this: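 Steps: dechorionate 4 hpf embryos (pronase); plate 1/well at 6 hpf; add test chemical, 0.64% DMSO final; seal, cover, hold at 28C statically to 120 hpf; score jaw defect presence/absence microscopically. Dead embryos not scored.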

Experiment [17] in a line: Tanguay_ZF_120hpf_OTIC_legacy: (Legacy) Oregon State University Tanguay Lab 120 Hour Post-fertilization zebrafish Assay for Otic Vesicle Malformation (AID 2283639). In short, it runs like this:
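Tropical 5D wild-type zebrafish embryos were exposed statically in sealed, foil-covered plates at 28C until 120 hpf, with 0.64% (vol/vol) DMSO final. Otic vesicle malformation was scored present/absent by brightfield microscopy, with DMSO as baseline.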

For experiment [18], the target named is Cellular tumor antigen p53 (Homo sapiens) (UniProt P04637). The experiment is described as follows: TOX21_p53_BLA_p4_ratio: Tox21 HCT-116 p53 Agonism Beta-lactamase Assay, Ratio, Phase 4 (AID 2283601). The method in brief:
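HCT116 cells carrying an inducible beta-lactamase reporter were plated at 4000 cells/well, rested 5 h, then exposed to compounds in DMSO (217-fold dilution) for 16 h at 37C. CCF4-AM substrate was loaded 2 h at room temperature; 460/530 nm emission ratio scored gain-of-signal versus DMSO.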

Broadly, the AC50 is the concentration giving half of the maximal activity seen.

Cellular tumor antigen p53 (Homo sapiens), sequence (P04637 whole entry, looked up): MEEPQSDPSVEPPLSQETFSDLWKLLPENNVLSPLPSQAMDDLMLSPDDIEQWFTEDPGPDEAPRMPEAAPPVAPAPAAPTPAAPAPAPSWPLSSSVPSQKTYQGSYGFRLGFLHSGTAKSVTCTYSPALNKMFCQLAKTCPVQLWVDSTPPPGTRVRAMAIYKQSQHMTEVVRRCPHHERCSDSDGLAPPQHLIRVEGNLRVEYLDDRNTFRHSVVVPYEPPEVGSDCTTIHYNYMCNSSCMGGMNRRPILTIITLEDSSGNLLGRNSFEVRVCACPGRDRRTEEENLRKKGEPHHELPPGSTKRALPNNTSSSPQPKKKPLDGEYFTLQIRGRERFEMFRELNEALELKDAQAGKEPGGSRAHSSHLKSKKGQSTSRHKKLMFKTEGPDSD

On to `CC(C)=CC1C(C(=O)OCN2C(=O)C3=C(CCCC3)C2=O)C1(C)C` (stereo not given), for which the call in experiment [1], in [2], in [3], in experiment [4], in [5] and in [6] was inactive. Also, the result in experiment [7], in [8], in [9], in [10], in [11] and in [12] was inactive. The molecule was classed as inactive in experiment [13], in [14], in [15] and in experiment [16]. In [8], the AC50 was 46.1 µM (active).

Regarding `CC(=NC#N)N(C)Cc1ccc(Cl)nc1`, the concentration at half-maximal activity (AC50) in [1] is 50 µM (active). Besides, the result in [2], in experiment [3], in [4], in [5], in experiment [6] and in experiment [7] was inactive. Further, the molecule was called inactive in experiment [8], in [9], in [10], in [11], in [12] and in experiment [13]. For the same molecule, the call in experiment [14], in [16] and in experiment [17] was inactive.

With `COP(=O)(OC)OC(Br)C(Cl)(Cl)Br` (stereo not given), the molecule was classed as inactive in experiment [1], in [2], in experiment [3], in experiment [11], in experiment [12] and in experiment [13]. Also, the molecule was classed as inactive in experiment [14], in experiment [15], in [16] and in experiment [17].

`CN(C)C(=O)Nc1cccc(C(F)(F)F)c1`: the half-maximal activity concentration (AC50) in experiment [1] was 1.22 µM (active). The outcome in experiment [2], in experiment [3], in experiment [5], in experiment [7], in experiment [8] and in experiment [9] was inactive. Further, the molecule was called inactive in experiment [10], in experiment [18], in experiment [11], in [12], in experiment [13] and in experiment [14]. The result in [16] and in [17] was inactive.

For the molecule `CCCCSP(=O)(SCCCC)SCCCC`, the call in experiment [1], in [2], in [4], in [5], in experiment [7] and in experiment [8] was inactive. For the same molecule, the result in experiment [9], in experiment [10], in experiment [11], in experiment [13], in experiment [14] and in [17] was inactive. Besides, the half-maximal activity concentration (AC50) in experiment [3] was 63.5 µM (active); in [12], 7.24 µM (active).

On to `COP(=O)(NC(C)=O)SC` (stereo not given), for which the molecule was called inactive in experiment [1], in experiment [2], in experiment [3], in experiment [4], in experiment [5] and in experiment [6]. Also, the result in experiment [7], in experiment [8], in experiment [9], in [18], in [11] and in [12] was inactive. The molecule was classed as inactive in experiment [13], in experiment [14], in [15], in [16] and in experiment [17].

As to `CCOP(=O)(OCC)Oc1cc(C)nc(C(C)C)n1`, the call in experiment [1], in experiment [2], in experiment [3], in experiment [5], in experiment [6] and in experiment [7] was inactive. The result in experiment [9], in experiment [10], in experiment [11], in experiment [12], in experiment [13] and in experiment [14] was inactive. The call in [15], in experiment [16] and in experiment [17] was inactive.

For `COP(=O)(OC)C(O)C(Cl)(Cl)Cl` (stereo not given), the values for the AC50 in [1], in experiment [2] and in experiment [12] were 0.0534 µM (active), 0.103 µM (active) and 56.1 µM (active), respectively. Besides, the molecule was called inactive in experiment [3], in experiment [4], in experiment [5], in experiment [6], in experiment [7] and in [8]. Also, the result in experiment [9], in experiment [10], in experiment [11], in experiment [13], in experiment [14] and in experiment [16] was inactive. Moreover, the call in experiment [17] was inactive.
